This note sets out measurements from PubChem BioAssay (NCATS).

In experiment [1] the target is Cytochrome P450 2D6 (Homo sapiens) (UniProt P10635). Nature of the experiment: qHTS for inhibitors of CYP2D6 against the NCATS DSHEA and TCM libraries (AID 1919972). Further: on the % scale 0 is the no-effect control and ±100 the full control effect. In a few lines:
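qHTS, concentration–response format with most substances from 19.5 nM. CYP2D6 + pro-luciferin substrate, 15 min with compound, then 1x NADPH regen, 30–45 min RT dark. Glo detection 30 min, luminescence. Quinidine control.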
For orientation: Quantitative high-throughput screening tests each substance at several concentrations.

Experiment [2] has as its target Cytochrome P450 2C9 (Homo sapiens) (UniProt P11712). Nature of the experiment: qHTS for inhibitors of CYP2C9 against the NCATS DSHEA and TCM libraries (AID 1919973). Further: potency means the concentration at half of the fitted maximal effect. The method, boiled down: (§1)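 Isoform-specific enzyme and substrate levels; enzyme-free wells as background. Reaction: 1x NADPH regenerating system, 30-45 min, room temperature, shielded from light; luminescent detection reagent added, 30 min.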

In experiment [3] the target is Cytochrome P450 2C19 (Homo sapiens) (UniProt P33261). As to the kind of experiment: qHTS for inhibitors of CYP2C19 against the NCATS DSHEA and TCM libraries (AID 1919974).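 Further: luminescence from luciferin released by CYP2C19 oxidation of a pro-luciferin substrate.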 Further: potency means the concentration at half of the fitted maximal effect. The method, boiled down: as §1
Cytochrome P450 2C19 (Homo sapiens), sequence (P33261 whole entry, looked up): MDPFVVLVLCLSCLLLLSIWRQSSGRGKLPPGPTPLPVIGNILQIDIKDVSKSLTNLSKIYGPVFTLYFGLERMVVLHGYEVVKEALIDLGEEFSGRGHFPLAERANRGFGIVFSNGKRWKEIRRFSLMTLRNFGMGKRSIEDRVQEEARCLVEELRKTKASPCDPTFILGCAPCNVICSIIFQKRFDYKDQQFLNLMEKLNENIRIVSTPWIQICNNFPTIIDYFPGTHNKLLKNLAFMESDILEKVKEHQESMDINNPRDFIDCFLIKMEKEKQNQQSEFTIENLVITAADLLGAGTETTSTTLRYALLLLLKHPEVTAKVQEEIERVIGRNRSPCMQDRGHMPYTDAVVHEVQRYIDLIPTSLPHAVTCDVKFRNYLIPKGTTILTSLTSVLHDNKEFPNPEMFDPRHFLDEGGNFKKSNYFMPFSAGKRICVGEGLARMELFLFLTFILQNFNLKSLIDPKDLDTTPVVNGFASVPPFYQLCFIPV
A short description of experiment [4]: KB-3-1 P-gp reporter qHTS against the NCATS DSHEA and TCM libraries (AID 1919975). Further: 0% is about no effect. The method, boiled down:
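Parental KB-3-1 cells, 500 cells/well, in DMEM with 10% FBS, exposed 72 h at 37 C to compounds in concentration-response. Viability read by CellTiter-Glo luminescence after 30 min at room temperature.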

Experiment [5] deals with Cytochrome P450 1A2 (Homo sapiens) (UniProt P05177). Nature of the experiment: qHTS for inhibitors of CYPIA2 against the NCATS DSHEA and TCM libraries (AID 1919976). Further: potency means the concentration at half of the fitted maximal effect. The method, boiled down: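 Furafylline served as the plate control. Compounds met CYP1A2 and pro-luciferin substrate 15 min before NADPH regeneration solution (1x) was added; after 30-45 min at RT, P450-Glo reagent was added for 30 min and luminescence was measured.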
Cytochrome P450 1A2 (Homo sapiens), sequence (P05177 whole entry, looked up): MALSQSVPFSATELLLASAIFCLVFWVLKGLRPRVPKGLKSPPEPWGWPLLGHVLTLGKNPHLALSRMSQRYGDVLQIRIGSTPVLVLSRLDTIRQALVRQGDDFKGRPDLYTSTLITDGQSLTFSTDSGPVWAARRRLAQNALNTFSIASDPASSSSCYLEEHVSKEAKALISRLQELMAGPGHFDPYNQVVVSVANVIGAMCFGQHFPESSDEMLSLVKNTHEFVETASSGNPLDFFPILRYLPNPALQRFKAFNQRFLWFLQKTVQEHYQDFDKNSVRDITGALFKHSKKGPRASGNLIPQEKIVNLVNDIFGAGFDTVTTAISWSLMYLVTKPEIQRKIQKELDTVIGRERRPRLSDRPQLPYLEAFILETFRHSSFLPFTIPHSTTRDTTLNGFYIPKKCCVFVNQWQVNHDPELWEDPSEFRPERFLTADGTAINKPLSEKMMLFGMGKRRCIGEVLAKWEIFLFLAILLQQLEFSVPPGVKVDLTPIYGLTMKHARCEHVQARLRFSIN

The nature of experiment [6]: qHTS Counterscreen for compound interference against the NCATS DSHEA and TCM libraries (AID 1919978).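 Further: compounds preincubated with 1 µM D-luciferin or buffer before detection reagent; % of control where 0% means no effect.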 The note with it: firefly luciferase detection reagent interference, luminescence. The method, boiled down:
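Firefly luciferase detection reagent was added after compounds (19.5 nM–39.8 uM final) had been incubated 15 min at room temperature with 1 uM D-luciferin or with 100 mM phosphate buffer alone. Luminescence was read after 30 min at room temperature.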

The nature of experiment [7]: Dual reporter qHTS for agonist of Pregnane X Receptor (hPXR) against the NCATS DSHEA and TCM libraries: Fluorescence readout (AID 1920058). Further: 0% is about no effect. In a few lines:
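In this qHTS counter-read, reporter-bearing HepG2 cells in charcoal-stripped serum received substances for approximately 24 h before viability was assessed fluorometrically with CellTiter-Fluor.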

Experiment [8] has as its target Nuclear receptor subfamily 1 group I member 2 (Homo sapiens) (UniProt O75469). As to the kind of experiment: Dual reporter qHTS for agonist of Pregnane X Receptor (hPXR) against the NCATS DSHEA and TCM libraries: Luminescence readout (AID 1920059). Further: 0% is about no effect. The method, boiled down: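 Luminescent PXR reporter read (ONE-Glo) after a CellTiter-Fluor viability read, following 24 h, 37C treatment of HepG2 cells stably carrying hPXR-Luc.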

The nature of experiment [9]: Dual reporter qHTS for antagonist of Pregnane X Receptor (hPXR) against the NCATS DSHEA and TCM libraries: Fluorescence Readout (AID 1920061). Further: 0% is about no effect. The method, boiled down: (§2)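 HepG2 hPXR-Luc, 2000 cells/well, charcoal-stripped FBS medium; 5 h attach; RIF 2 uM final; 24 h 37C/5% CO2; CellTiter-Fluor 1 h, fluor 405/540; ONE-Glo 30 min RT, lum.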
Experiment [10] in a line: qHTS drug screen for cell cycle checkpoint inhibitors in PARPi-resistant BRCA-mutant ovarian cancer cell lines. (AID 1963452; calls by dose curve; further: potency means the concentration at half of the fitted maximal effect). Conditions: PEO1/OlaR viability, CellTiter-Glo luminescence, 96 h; for Z-AUC: stronger effect = lower value. In a few lines: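 PEO1, PEO4 and PEO1/OlaR ovarian cancer cells, 600 per well, exposed 96 h at 37C to a dilution series. Viability read by CellTiter-Glo luminescence, normalized to DMSO and empty wells; activity summarized as Z-AUC.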

Experiment [11] addresses Nuclear receptor subfamily 1 group I member 2 (Homo sapiens) (UniProt O75469). As to the kind of experiment: Dual reporter qHTS for antagonist of Pregnane X Receptor (hPXR) against the NCATS DSHEA and TCM libraries: Luminescence Readout (AID 1920060).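 Further: HepG2 cells carrying hPXR luciferase reporter stimulated with rifampicin at 2 µM; 0% is about no effect.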 The method, boiled down:
as §2

Setting [12] is: measured here: PEO1 parental Z-AUC.

Results filed as inconclusive are left out. The source made the active and inactive calls. Unless noted, the call rests on the fitted dose curve; in most records, active means well fitted curve in the direction sought with a large enough effect; inconclusive means small, poorly fitted or top-dose-only effect, or another doubt; inactive means no such curve, though single readings can be large; an effect the other way counts as inactive or inconclusive.

Cytochrome P450 2C9 (Homo sapiens), sequence (P11712 whole entry, looked up, canonical isoform): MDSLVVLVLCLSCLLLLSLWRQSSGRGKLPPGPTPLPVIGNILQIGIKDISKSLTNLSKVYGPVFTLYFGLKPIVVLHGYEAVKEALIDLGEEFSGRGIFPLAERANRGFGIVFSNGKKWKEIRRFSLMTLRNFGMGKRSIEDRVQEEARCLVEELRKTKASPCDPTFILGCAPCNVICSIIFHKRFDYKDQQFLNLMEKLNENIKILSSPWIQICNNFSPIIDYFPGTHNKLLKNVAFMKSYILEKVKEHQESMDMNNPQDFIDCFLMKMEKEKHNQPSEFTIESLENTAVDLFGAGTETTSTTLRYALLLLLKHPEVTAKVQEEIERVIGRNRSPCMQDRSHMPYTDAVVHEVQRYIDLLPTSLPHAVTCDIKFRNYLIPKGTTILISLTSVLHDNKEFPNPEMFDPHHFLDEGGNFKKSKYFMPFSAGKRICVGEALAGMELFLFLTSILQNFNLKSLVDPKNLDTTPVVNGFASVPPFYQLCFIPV
Nuclear receptor subfamily 1 group I member 2 (Homo sapiens), sequence (O75469 whole entry, looked up): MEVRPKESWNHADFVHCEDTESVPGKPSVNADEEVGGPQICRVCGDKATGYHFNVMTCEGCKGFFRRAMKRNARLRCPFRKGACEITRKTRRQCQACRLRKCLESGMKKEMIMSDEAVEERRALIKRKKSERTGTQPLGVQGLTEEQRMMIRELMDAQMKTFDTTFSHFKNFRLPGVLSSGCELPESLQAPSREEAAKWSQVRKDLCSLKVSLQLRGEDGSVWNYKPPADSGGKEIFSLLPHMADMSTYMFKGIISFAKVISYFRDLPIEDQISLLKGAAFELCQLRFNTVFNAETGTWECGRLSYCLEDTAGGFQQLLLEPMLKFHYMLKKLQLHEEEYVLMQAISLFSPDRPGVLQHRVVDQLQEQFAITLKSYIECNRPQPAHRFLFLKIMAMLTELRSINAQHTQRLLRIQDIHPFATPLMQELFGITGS
Cytochrome P450 2D6 (Homo sapiens), sequence (P10635 whole entry, looked up): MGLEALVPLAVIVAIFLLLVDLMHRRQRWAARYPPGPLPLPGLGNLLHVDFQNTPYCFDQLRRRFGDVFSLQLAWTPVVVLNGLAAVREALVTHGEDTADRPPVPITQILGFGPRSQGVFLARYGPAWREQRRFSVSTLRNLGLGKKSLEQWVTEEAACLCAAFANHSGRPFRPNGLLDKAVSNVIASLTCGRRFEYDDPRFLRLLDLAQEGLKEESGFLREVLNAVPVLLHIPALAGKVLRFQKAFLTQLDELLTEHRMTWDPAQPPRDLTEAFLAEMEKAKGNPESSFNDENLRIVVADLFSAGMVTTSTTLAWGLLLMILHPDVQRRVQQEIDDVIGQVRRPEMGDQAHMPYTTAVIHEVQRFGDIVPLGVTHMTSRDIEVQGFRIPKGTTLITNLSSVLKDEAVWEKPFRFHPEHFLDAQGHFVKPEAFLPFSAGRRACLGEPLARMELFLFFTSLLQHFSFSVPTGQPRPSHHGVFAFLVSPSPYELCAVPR

As to `O=C(O)CC(O)(CC(=O)O)C(=O)O`, the compound was classed as inactive in experiment [1], in experiment [4], in [7], in experiment [8] and in [9]. Further, the Potency entry in experiment [2], in experiment [3] and in [5] was “inactive” in each case. Further, the max response in experiment [6] is -0.506% (inactive).
Take `CC1(C)CN(C(=O)c2ccc(-c3cccc4nc(NC(=O)C5CC5)nn34)cc2)C1`: the results for the Z-AUC in [10], in experiment [10] (setting [12]) and in experiment [10] (measured here: PEO4 Z-AUC) were 0.782 (inactive), 0.925 and 1.32, respectively.
Take `Cn1ncnc1[C@H]1c2n[nH]c(=O)c3cc(F)cc(c23)N[C@@H]1c1ccc(F)cc1`: the Z-AUC in experiment [10] was 0.447 (inactive); in [10] (setting [12]) it was -1.15; in [10] (measured here: PEO4 Z-AUC), -0.329.
On the same counts, the results for `CC(C)S(=O)(=O)c1ccc2nccc(Nc3ccc4scnc4c3)c2c1` are -0.9 (inactive), -0.597 and -0.874.
For `Cc1cc(N2CCOCC2)ccc1Nc1nc(NC2CCCCC2)c2[nH]cnc2n1`, the values for the Z-AUC in [10], in [10] (setting [12]) and in experiment [10] (measured here: PEO4 Z-AUC) were -0.0672 (inactive), -0.748 and -0.826, respectively.
`Cc1cc(-c2nc3cc(F)ccc3s2)ccc1NC(=O)[C@@H](N)CCCCN`: the Z-AUC in experiment [10] is -0.88 (inactive); in [10] (setting [12]) it was -1.06; in [10] (measured here: PEO4 Z-AUC) it was -1.32.
For the compound `C=C1[C@H]2CC[C@H](C(=O)O)[C@@]23CC[C@H](C3)C1(C)C`, the compound was classed as inactive in [1], in experiment [4], in experiment [7], in experiment [8], in experiment [11] and in [9]. Further, the Potency result in [2], in experiment [3] and in experiment [5] was “inactive” each time. The max response in experiment [6] is 1.56% (inactive).
As for `CCn1c(=O)c(-c2ccc(-c3cncs3)cc2Cl)cc2cnc(Nc3ccc(N4CCN(C)CC4)cc3)nc21`, the Z-AUC in [10] is -1.32 (inactive); in experiment [10] (setting [12]), -0.743; in [10] (measured here: PEO4 Z-AUC), -0.961.
As to `N#Cc1ccc(COC[C@H]2O[C@@H](n3c(NCc4ccc(Cl)c(Cl)c4)nc4c(N)ncnc43)[C@H](O)[C@@H]2O)cc1`, the results for the Z-AUC in experiment [10], in experiment [10] (setting [12]) and in experiment [10] (measured here: PEO4 Z-AUC) were -0.735 (inactive), -0.265 and 0.0878, respectively.
Turning to `COc1ccccc1C(=O)Nc1cc2c(cc1N1CCCC1)n(C)c(=O)n2C`, the Z-AUC in experiment [10] is -1.16 (inactive); in experiment [10] (setting [12]) it was -0.583; in experiment [10] (measured here: PEO4 Z-AUC) it was -0.727.
For `COc1ccc2nc3n[nH]c(C)c3c(NCCOCCO)c2c1`, the Z-AUC in experiment [10] was -0.331 (inactive); in experiment [10] (setting [12]) it was 0.387; in experiment [10] (measured here: PEO4 Z-AUC), 0.00576.
In the case of `CCc1cc(C(N)=O)ccc1-n1nc(C(C)C)c2c(-n3cnc(-c4cnn(C)c4)c3)ccnc21`, the Z-AUC in experiment [10] is -0.734 (inactive); in [10] (setting [12]), -1.82; in experiment [10] (measured here: PEO4 Z-AUC), -1.2.
For `O=C(N[C@H]1CCC[C@H](CO)C1)C1CCN(c2nc3cc(Cl)c(-c4ccc(Cl)cc4)cc3o2)CC1`, the values for the Z-AUC in experiment [10], in experiment [10] (setting [12]) and in experiment [10] (measured here: PEO4 Z-AUC) were -0.759 (inactive), 0.237 and -0.768, respectively.
Take `CC(=O)C1=C(O)C=C2Oc3c(C(C)=O)c(O)c(C)c(O)c3[C@]2(C)C1=O`: the Potency is 4.47 µM (active) in experiment [2], 3.98 µM (active) in experiment [3] and 7.94 µM (active) in experiment [5]. Besides, the compound was classed as inactive in experiment [4], in experiment [7], in [11] and in experiment [9]. Moreover, the max response in experiment [6] was -5.05% (inactive).
In the case of `O=C(NCCCNc1nc(Nc2cccc(CN3CCOCC3)c2)ncc1C1CC1)C1CCC1`, the Z-AUC was -0.249 (inactive) in [10], -0.12 in experiment [10] (setting [12]) and -0.429 in experiment [10] (measured here: PEO4 Z-AUC).
As for `Cc1ccc(NC(=O)c2ccc(CN3CCNCC3)cc2)cc1Nc1nccc(-c2cccnc2)n1`, the Z-AUC in experiment [10] is 0.805 (inactive); in [10] (setting [12]), 0.225; in [10] (measured here: PEO4 Z-AUC) it was 0.453.
For `Cc1cc(F)c(C(=O)Nc2cccc(-c3nncn3C(C)C)n2)cc1-n1cnc(C2CC2)c1`, the Z-AUC in experiment [10] is -0.535 (inactive); in experiment [10] (setting [12]) it was -0.555; in experiment [10] (measured here: PEO4 Z-AUC), -0.37.
Regarding `Cc1sc2c(c1C)C(c1ccc(Cl)cc1)=N[C@@H](CC(=O)Nc1ccc(OCCOCCOCCOCCNc3cccc4c3C(=O)N(C3CCC(=O)NC3=O)C4=O)cc1)c1nnc(C)n1-2` (some centres undefined), the Z-AUC in experiment [10] is -1.58 (inactive); in experiment [10] (setting [12]) it was -2.13; in [10] (measured here: PEO4 Z-AUC) it was -1.49.
`Cn1ncc(Cl)c1-c1cc(C(=O)N[C@H](CN)Cc2cccc(F)c2)sc1Cl`: the Z-AUC is 0.3 (inactive) in experiment [10], 0.0445 in experiment [10] (setting [12]) and 0.251 in experiment [10] (measured here: PEO4 Z-AUC).
Turning to `c1cc(-c2cnn3cc(-c4ccc(N5CCNCC5)cc4)cnc23)c2cccnc2c1`, the Z-AUC was -1.26 (inactive) in experiment [10], -1.26 in [10] (setting [12]) and -1.83 in experiment [10] (measured here: PEO4 Z-AUC).
`COc1cccc(OCCCN)c1-c1cc(Nc2cnc(C#N)cn2)n[nH]1`: the Potency in [10] is 0.0049 µM (active). For the same compound, the figures for the Z-AUC in experiment [10] (setting [12]) and in experiment [10] (measured here: PEO4 Z-AUC) were -2.4 and -2.98, respectively.
Regarding `CCCCOC(=O)NS(=O)(=O)c1sc(CC(C)C)cc1-c1ccc(Cn2ccnc2)cc1`, the Z-AUC in [10] is 0.282 (inactive); in [10] (setting [12]), 0.365; in experiment [10] (measured here: PEO4 Z-AUC), 0.449.
Take `Cc1cc(C(=O)Nc2cc(Nc3ccc4c(/C=C/c5ccccn5)n[nH]c4c3)ccc2F)n(C)n1`: the Z-AUC in [10] is -1.04 (inactive); in experiment [10] (setting [12]), -0.196; in [10] (measured here: PEO4 Z-AUC), -0.912.
For the compound `NC(=O)c1ccccc1Nc1ccnc(Nc2cccc(O)c2)n1`, the Z-AUC in experiment [10] is -1.9 (inactive); in experiment [10] (setting [12]), -1.44; in [10] (measured here: PEO4 Z-AUC), -1.66.
Take `COc1c(C)cc(NC(=O)c2nn(Cc3ccc(F)cc3)c3c2CN(C(=O)c2ccc[nH]2)C[C@]3(C)C(N)=O)cc1C`: the Z-AUC is -0.421 (inactive) in experiment [10], -0.262 in experiment [10] (setting [12]) and -0.568 in experiment [10] (measured here: PEO4 Z-AUC).
For `O=C([C@@H](Cc1cccc(C(F)(F)F)c1)NS(=O)(=O)c1cc(F)c2c(c1)CCNC2)N1CCCC1` the same measures were -0.343 (inactive), -0.218 and -0.109.
`COc1cc(OC)c2c(=O)[nH]c(-c3cc(C)c(OCCO)c(C)c3)nc2c1`: the Z-AUC in experiment [10] is 1.34 (inactive); in experiment [10] (setting [12]), 1.31; in [10] (measured here: PEO4 Z-AUC) it was 1.15.
